Common to all, as to experiment: protein-binding microarray (PBM); PBM: ~300 nM protein, 6 mM HEPES pH 7.8, 80 mM KCl, 0.5 mM EDTA, 0.5 mM EGTA, 6% glycerol, 35 ng/ul poly-dIdC, 1% milk, 1 h, room temperature; Ap Aiptasia and Nv Nematostella (sea anemones) / Co Capsaspora / Aq Amphimedon (sponge) / Dm Drosophila / Hu human; RHD is the Rel homology domain; high values mean tight binding
Common to all, as to conditions: dsDNA, one strand shown

One test concerns the target T1, GST-Ap-NF-kB RHD (Exaiptasia pallida (Aiptasia), UniProt A0A913YAJ5 2-422).
T1 sequence: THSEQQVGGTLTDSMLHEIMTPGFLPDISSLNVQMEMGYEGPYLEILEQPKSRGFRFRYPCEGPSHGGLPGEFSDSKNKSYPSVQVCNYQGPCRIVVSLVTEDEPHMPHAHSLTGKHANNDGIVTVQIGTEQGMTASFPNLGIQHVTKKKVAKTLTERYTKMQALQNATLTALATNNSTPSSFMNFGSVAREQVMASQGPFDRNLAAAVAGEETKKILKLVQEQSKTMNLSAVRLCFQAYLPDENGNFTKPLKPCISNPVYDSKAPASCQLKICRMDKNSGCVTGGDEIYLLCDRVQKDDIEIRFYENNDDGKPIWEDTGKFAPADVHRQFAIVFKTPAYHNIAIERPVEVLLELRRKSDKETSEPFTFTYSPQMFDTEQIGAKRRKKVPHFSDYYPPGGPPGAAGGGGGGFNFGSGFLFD

The target in test [1] is T2, GST-Nv-NF-kB (Cys allele) (Nematostella vectensis, UniProt E5G601 2-411).
T2 sequence: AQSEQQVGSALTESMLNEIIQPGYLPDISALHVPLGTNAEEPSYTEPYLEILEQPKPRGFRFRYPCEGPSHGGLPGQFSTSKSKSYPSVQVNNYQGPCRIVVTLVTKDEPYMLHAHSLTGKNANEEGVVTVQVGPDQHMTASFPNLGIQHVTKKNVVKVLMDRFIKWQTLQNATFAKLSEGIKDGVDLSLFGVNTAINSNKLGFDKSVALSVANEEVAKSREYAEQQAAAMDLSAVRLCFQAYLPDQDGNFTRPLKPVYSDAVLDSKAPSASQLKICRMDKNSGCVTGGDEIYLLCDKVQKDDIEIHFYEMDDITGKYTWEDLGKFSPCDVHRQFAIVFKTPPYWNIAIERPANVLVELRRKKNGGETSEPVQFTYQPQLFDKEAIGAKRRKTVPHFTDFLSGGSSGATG

Another test concerns the target T3, GST-Co-NF-kB (Capsaspora owczarzaki, UniProt F1ARL5 200-546).
T3 sequence: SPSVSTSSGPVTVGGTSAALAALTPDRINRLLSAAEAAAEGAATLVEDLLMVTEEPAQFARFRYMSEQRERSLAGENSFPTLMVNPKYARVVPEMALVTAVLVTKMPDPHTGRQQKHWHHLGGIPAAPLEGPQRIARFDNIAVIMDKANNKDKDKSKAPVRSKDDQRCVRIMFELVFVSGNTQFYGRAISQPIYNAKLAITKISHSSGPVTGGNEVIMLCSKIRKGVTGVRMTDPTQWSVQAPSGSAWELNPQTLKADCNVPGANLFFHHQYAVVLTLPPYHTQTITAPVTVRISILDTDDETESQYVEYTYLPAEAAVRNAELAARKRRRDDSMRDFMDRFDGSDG

For a further test, the target named is T4, GST-Dm-Relish (Drosophila melanogaster, UniProt Q94527 99-473).
T4 sequence: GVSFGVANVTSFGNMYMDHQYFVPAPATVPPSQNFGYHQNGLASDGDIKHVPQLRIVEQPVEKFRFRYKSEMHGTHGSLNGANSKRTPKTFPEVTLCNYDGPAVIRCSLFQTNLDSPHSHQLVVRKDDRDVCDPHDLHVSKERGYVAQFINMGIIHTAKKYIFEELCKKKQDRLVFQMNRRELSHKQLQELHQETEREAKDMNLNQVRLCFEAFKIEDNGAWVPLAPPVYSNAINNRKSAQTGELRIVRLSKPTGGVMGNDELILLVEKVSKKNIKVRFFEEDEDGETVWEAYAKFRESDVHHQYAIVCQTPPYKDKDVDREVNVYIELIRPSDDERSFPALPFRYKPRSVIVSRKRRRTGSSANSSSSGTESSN

The target in the next test is T5, GST-Aq-NF-kB (Amphimedon queenslandica, UniProt A9Y5G7 2-389).
T5 sequence: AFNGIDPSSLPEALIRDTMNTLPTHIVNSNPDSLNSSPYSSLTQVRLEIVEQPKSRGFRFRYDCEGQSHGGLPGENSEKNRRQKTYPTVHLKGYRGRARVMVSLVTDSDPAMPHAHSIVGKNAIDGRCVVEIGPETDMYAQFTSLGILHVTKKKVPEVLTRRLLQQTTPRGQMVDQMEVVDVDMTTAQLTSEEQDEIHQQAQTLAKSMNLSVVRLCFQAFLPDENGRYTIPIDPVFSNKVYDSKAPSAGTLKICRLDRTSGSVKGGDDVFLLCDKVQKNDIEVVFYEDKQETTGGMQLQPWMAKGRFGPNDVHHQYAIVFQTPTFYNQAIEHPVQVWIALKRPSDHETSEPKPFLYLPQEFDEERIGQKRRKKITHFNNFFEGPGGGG

Drawing on paper PMC5700166, this text covers binding signal for 13 sequences.

Consider “CCGATTAACATCAATTCCCAAGGTGATGTTAATCGGGTCTTGATTCGCTTGACGCTGCTG”, for which the binding signal with GST-Ap-NF-kB RHD is 1.3 z-score; in test [1], 1.9 z-score; with GST-Co-NF-kB it was 2.02 z-score; with GST-Dm-Relish, 1.17 z-score; in the test with GST-Aq-NF-kB, 1.55 z-score.
For “CCGATTAACATCAAATTCCCAGTTGATGTTAATCGGGTCTTGATTCGCTTGACGCTGCTG”, the binding signal with GST-Ap-NF-kB RHD came out at 1.52 z-score; in test [1], 3.74 z-score; in the test with GST-Co-NF-kB, 2.97 z-score; in the test with GST-Dm-Relish it was 4.29 z-score; with GST-Aq-NF-kB, 2.37 z-score.
As for “CCGATTAACATCAAGGGAATACCTGATGTTAATCGGGTCTTGATTCGCTTGACGCTGCTG”, the binding signal in the test with GST-Ap-NF-kB RHD is 4.61 z-score; in test [1], 4.26 z-score; with GST-Co-NF-kB it was 2.25 z-score; with GST-Dm-Relish, 6.28 z-score; in the test with GST-Aq-NF-kB, 5.48 z-score.
For the sequence “CCGATTAACATCAGAGTCCCCCCTGATGTTAATCGGGTCTTGATTCGCTTGACGCTGCTG”, the binding signal with GST-Ap-NF-kB RHD turned out to be 5.97 z-score; in test [1], 5.02 z-score; with GST-Co-NF-kB it was 7.33 z-score; in the test with GST-Dm-Relish, 5.14 z-score; in the test with GST-Aq-NF-kB, 4.89 z-score.
As to “CCGATTAACATCACGGAACTCCCTGATGTTAATCGGGTCTTGATTCGCTTGACGCTGCTG”, the binding signal with GST-Ap-NF-kB RHD was determined as 3 z-score; in test [1], 3.34 z-score; with GST-Co-NF-kB, 1.42 z-score; in the test with GST-Dm-Relish it was 4.06 z-score; in the test with GST-Aq-NF-kB, 4.43 z-score.
For the sequence “CCGATTAACATCAGGCTTCCCCCTGATGTTAATCGGGTCTTGATTCGCTTGACGCTGCTG”, the binding signal with GST-Ap-NF-kB RHD came out at 5.74 z-score; in test [1], 5.65 z-score; with GST-Co-NF-kB it was 6.8 z-score; in the test with GST-Dm-Relish, 6.44 z-score; with GST-Aq-NF-kB it was 5.57 z-score.
Regarding “CCGATTAACATCATGCGGGAAAATGATGTTAATCGGGTCTTGATTCGCTTGACGCTGCTG”, the binding signal with GST-Ap-NF-kB RHD stood at 2.22 z-score; in test [1], 3.71 z-score; with GST-Co-NF-kB, 4.47 z-score; with GST-Dm-Relish, 1.22 z-score; in the test with GST-Aq-NF-kB, 2.76 z-score.
Regarding “CCGATTAACATCAGGACTACCCCTGATGTTAATCGGGTCTTGATTCGCTTGACGCTGCTG”, the binding signal was determined as 3.7 z-score with GST-Ap-NF-kB RHD; 3.48 z-score in test [1]; 1.83 z-score in the test with GST-Co-NF-kB; 2.36 z-score with GST-Dm-Relish; 6.48 z-score with GST-Aq-NF-kB.
“CCGATTAACATCAAGGGATCCCCTGATGTTAATCGGGTCTTGATTCGCTTGACGCTGCTG”: the binding signal with GST-Ap-NF-kB RHD was 8.25 z-score; in test [1] it was 5.8 z-score; in the test with GST-Co-NF-kB, 4.18 z-score; in the test with GST-Dm-Relish it was 9.18 z-score; with GST-Aq-NF-kB it was 6.19 z-score.
As for “CCGATTAACATCAGGGATTTTCATGATGTTAATCGGGTCTTGATTCGCTTGACGCTGCTG”, the binding signal came out at 5.23 z-score with GST-Ap-NF-kB RHD; 4.83 z-score in test [1]; 1.61 z-score in the test with GST-Co-NF-kB; 6.05 z-score in the test with GST-Dm-Relish; 5.16 z-score with GST-Aq-NF-kB.
Turning to “CCGATTAACATCAGGGGGTACCCTGATGTTAATCGGGTCTTGATTCGCTTGACGCTGCTG”, the binding signal in the test with GST-Ap-NF-kB RHD stood at 7.79 z-score; in test [1] it was 4.44 z-score; in the test with GST-Co-NF-kB it was 4.14 z-score; with GST-Dm-Relish, 6.71 z-score; with GST-Aq-NF-kB, 6.6 z-score.
The corresponding values for “CCGATTAACATCAGGGGATGACCTGATGTTAATCGGGTCTTGATTCGCTTGACGCTGCTG” are 3.72 z-score, 4.14 z-score, 1.93 z-score, 6.67 z-score and 6.55 z-score.
Take “CCGATTAACATCAGGGGGCATTATGATGTTAATCGGGTCTTGATTCGCTTGACGCTGCTG”: the binding signal came to 3.92 z-score with GST-Ap-NF-kB RHD; 4.06 z-score in test [1]; 2.64 z-score with GST-Co-NF-kB; 2.7 z-score with GST-Dm-Relish; 4.27 z-score with GST-Aq-NF-kB.
